These results are taken from PubChem BioAssay.

Calls of active or inactive are those of the source. Unless noted, the rule behind the calls is not given here.

The nature of assay [1]: A549 cell viability effects, profiling panel, calcein-AM fluorescence, 48 h, basal (AID 1162). Note: test concentration not given here. Particulars: higher = more signal.
A short description of assay [2]: adipocyte viability effects, profiling panel, cell-based, 3T3-L1 adipocytes, calcein-AM fluorescence, 48 h, basal (AID 1163). Note: test concentration not given here. The note with it: 3T3-L1 adipocytes viability, higher = more signal.
A short description of assay [3]: HepG2 cell viability effects, profiling panel, calcein-AM fluorescence, 48 h, basal (AID 1164). Note: test concentration not given here. Particulars: higher = more signal.
A short description of assay [4]: MM1S cell viability effects, profiling panel, calcein-AM fluorescence, 48 h, basal (AID 1165).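 Note: viability of MM1S multiple myeloma cells under basal unstimulated conditions; test concentration not given here.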 The note with it: higher = more signal.
A short description of assay [5]: basal RPMI8226 viability, no added stimulus, profiling panel, cell-based, calcein-AM fluorescence, 48 h, PK04 Diversity Set (AID 1166).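 Note: cells grown under basal conditions without added stimulus; test concentration not given here.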 The note with it: RPMI8226 myeloma viability, higher = more signal.
Assay [6] in a line: basal HepG2 mitochondrial membrane potential changes, profiling panel, cell-based, JC-1 fluorescence, 24 h, 100 nL compound (AID 1167). Note: test concentration not given here. Particulars: higher = more signal.
Assay [7] can be described thus: basal 3T3-L1 adipocyte mitochondrial potential changes, profiling panel, cell-based, JC-1 fluorescence, 3T3-L1 adipocytes, 24 h, 100 nL compound (AID 1168). Note: test concentration not given here. Particulars: JC-1 mitochondrial fluorescence, higher = more signal, called active from +8 up or from −8 down.
The nature of assay [8]: basal RPMI8226 mitochondrial membrane potential changes, profiling panel, cell-based, JC-1 fluorescence, 24 h, 100 nL compound (AID 1169). Note: test concentration not given here. The note with it: RPMI8226 myeloma, JC-1 mitochondrial potential fluorescence, higher = more signal.
Assay [9] in a line: basal MM1S mitochondrial membrane potential changes, profiling panel, cell-based, JC-1 fluorescence, 24 h, 100 nL compound (AID 1170). Note: test concentration not given here. Particulars: higher = more signal.
A short description of assay [10]: A549 lung cancer cell viability effects, profiling panel, resazurin fluorescence, 24 h, PK04 Diversity Set (AID 1171). Note: test concentration not given here. Particulars: higher = more signal, called active from +8 up or from −8 down. On the technique in general: Resazurin is reduced to fluorescent resorufin, in cell work by metabolically active cells.
The nature of assay [11]: HepG2 liver cancer cell viability effects, profiling panel, resazurin fluorescence, 24 h, PK04 Diversity Set (AID 1172). Note: test concentration not given here. Particulars: higher = more signal.
Assay [12] can be described thus: basal S. cerevisiae growth modulation, no modifier, primary screen, OD600, strain BY4716, 24 h, basal condition (AID 1173). Particulars: OD600, 24 h, higher = more signal, called active from +8 up or from −8 down.
A short description of assay [13]: MM1S myeloma cell viability, profiling panel, resazurin fluorescence, basal, 24 h, PK04 Diversity Set (AID 1174).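 Note: MM1S multiple myeloma cell line; test concentration not given here.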 The note with it: higher = more signal, called active from +8 up or from −8 down.
In assay [14] the target is Dihydroorotate dehydrogenase (quinone), mitochondrial (Plasmodium falciparum (isolate 3D7)) (UniProt Q08210). Description: PfDHODH enzyme inhibitors, primary screen, biochemical, C-terminal His tag, absorbance 600 nm (AID 1175).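 Note: recombinant parasite enzyme with a five histidine tag at its C terminus; test concentration not given here.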 Particulars: DCIP absorbance 600 nm, higher = more signal, called active from +8 up or from −8 down.
Sequence of Dihydroorotate dehydrogenase (quinone), mitochondrial (Plasmodium falciparum (isolate 3D7)) (Q08210 whole entry, looked up): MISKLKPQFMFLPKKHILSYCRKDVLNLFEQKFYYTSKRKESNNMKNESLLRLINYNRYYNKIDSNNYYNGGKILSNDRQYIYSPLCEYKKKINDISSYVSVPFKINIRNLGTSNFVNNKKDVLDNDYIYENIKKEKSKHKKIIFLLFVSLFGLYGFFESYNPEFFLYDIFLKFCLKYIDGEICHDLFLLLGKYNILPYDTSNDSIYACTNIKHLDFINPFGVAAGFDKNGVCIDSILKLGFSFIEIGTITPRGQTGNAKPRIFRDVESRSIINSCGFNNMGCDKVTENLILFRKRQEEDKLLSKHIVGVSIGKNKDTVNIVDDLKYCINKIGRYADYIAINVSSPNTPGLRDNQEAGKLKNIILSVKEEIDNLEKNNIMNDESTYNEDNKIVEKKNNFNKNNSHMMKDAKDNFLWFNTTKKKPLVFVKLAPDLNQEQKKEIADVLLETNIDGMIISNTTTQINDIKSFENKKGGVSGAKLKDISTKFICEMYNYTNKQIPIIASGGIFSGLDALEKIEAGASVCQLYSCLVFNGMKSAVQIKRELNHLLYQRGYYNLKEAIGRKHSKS
Assay [15] is described as follows: P. aeruginosa biofilm formation inhibitors, primary screen, strain PAO1, LB-PBS medium, absorbance 600 nm (AID 1176). Note: test concentration not given here. The note with it: P. aeruginosa PAO1 growth/biofilm, A600, 12 h; higher = more signal.
Assay [16] can be described thus: S. cerevisiae RM11-1a growth modifiers, primary screen, strain RM11-1a, OD600, basal, 24 h (AID 1177).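 Note: cultures grown under basal conditions with no added stressor; test concentration not given here.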 Particulars: OD600, 24 h, higher = more signal, called active from +8 up or from −8 down.
Assay [17] is described as follows: E. coli acrAB mutant growth effects, primary screen, E. coli filamentation inducers, strain DRC39, OD650, 24 h (AID 1178).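 Note: growth measured as culture turbidity by optical density at 650 nm; test concentration not given here.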 The note with it: higher = more signal, called active from +8 up or from −8 down.
Assay [18] is described as follows: E. coli acrAB mutant growth effects, primary screen, E. coli filamentation inducers, strain DRC39, OD650, 48 h (AID 1179).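 Note: screen aims at cell division blockers that make cells filament.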 The note with it: E. coli DRC39 delta-acrAB growth, higher = more signal, called active from +8 up or from −8 down.
A short description of assay [19]: RPMI8226 myeloma cell viability, profiling panel, resazurin fluorescence, basal, 24 h, PK04 Diversity Set (AID 1180).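 Note: RPMI8826 multiple myeloma cell line at 5000 cells per well; test concentration not given here.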 Particulars: higher = more signal.
In assay [20] the target is E3 ubiquitin-protein ligase XIAP (Homo sapiens) (UniProt P98170). Description: XIAP binders, primary screen, biophysical, small-molecule microarray, fluorescence 635 nm (AID 1181).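 Note: score merges 667 nm emission and signal to noise over triplicate slides.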 Particulars: small-molecule microarray binding, higher = more signal.
Sequence of E3 ubiquitin-protein ligase XIAP (Homo sapiens) (P98170 whole entry, looked up): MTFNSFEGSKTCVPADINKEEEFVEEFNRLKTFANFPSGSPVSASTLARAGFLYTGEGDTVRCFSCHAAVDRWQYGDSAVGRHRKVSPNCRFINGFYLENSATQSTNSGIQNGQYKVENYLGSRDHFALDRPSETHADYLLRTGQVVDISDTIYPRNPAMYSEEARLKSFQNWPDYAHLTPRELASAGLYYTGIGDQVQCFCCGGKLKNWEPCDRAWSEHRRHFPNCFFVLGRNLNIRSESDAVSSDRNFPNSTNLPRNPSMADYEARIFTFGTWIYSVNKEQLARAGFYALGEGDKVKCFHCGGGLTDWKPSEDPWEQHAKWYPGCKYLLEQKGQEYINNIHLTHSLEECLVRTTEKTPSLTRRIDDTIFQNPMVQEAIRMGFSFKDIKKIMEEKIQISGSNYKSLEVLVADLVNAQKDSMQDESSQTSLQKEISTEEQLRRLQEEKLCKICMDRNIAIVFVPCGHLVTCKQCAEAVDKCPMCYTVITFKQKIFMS

For `C=C(CCCC)/C(=C/C[C@@H](OC(C)=O)c1ccc(OCCO)cc1)c1cnc2ccccc2c1`, the z-score in assay [1] was 2.57; in assay [2] it was 0.197; in assay [3], 1.12; in assay [4] it was -1.27; in [5], -0.0971; in assay [6], 1.65. The z-score was -0.38 (inactive) in [7]; -0.364 in [8]; -1.16 in assay [9]; 0.775 (inactive) in assay [10]; 0.54 in assay [11]; -0.845 (inactive) in assay [12]. The z-score is -0.267 (inactive) in assay [13]; 0.825 (inactive) in assay [15]; -0.81 (inactive) in assay [16]; 1.85 (inactive) in assay [17]; 1.49 (inactive) in [18]; 0.445 in [19]. Further, the composite z-score is -4.4 (inactive) in [14] and -0.0228 in [20].

Regarding `C=C(CCCC)/C(=C/C[C@H](OC(=O)c1ccncc1)c1ccccc1OCCO)c1cnc2ccccc2c1`, the z-score was 0.0262 in [1]; 0.091 in assay [2]; 0.0722 in assay [3]; -3.3 in [4]; -2.97 in [5]; 0.943 in assay [6]. Also, the z-score in assay [7] is -0.424 (inactive); in assay [8], -0.716; in assay [9], -0.705; in [10], 0.89 (inactive); in assay [11] it was 0.381; in assay [12] it was -0.0677 (inactive). Also, the z-score in [13] is -1.07 (inactive); in [15] it was 1.23 (inactive); in assay [16] it was -0.254 (inactive); in [17], 0.133 (inactive); in assay [18], 0.126 (inactive); in [19] it was -0.64. Further, the composite z-score was -2.03 (inactive) in assay [14] and -0.252 in assay [20].

For the molecule `COCCCNC(=O)[C@@]1(C)c2ccccc2C(=O)N(C(C)C)[C@H]1c1ccc(CO)cc1`, the z-score was -0.276 in assay [1]; -0.208 in assay [2]; -0.51 in assay [3]; 0.0651 in assay [4]; 0.532 in [5]; 0.043 in [6]. For the same molecule, the z-score is 0.304 (inactive) in assay [7]; 0.887 in [8]; -0.441 in [9]; 0.601 (inactive) in assay [10]; -0.104 in assay [11]; 0.836 (inactive) in assay [12]. The z-score is -0.18 (inactive) in assay [13]; 0.208 (inactive) in assay [15]; 1.24 (inactive) in assay [16]; 0.32 (inactive) in assay [17]; -0.279 (inactive) in [18]; -0.316 in assay [19]. Moreover, the composite z-score in [14] is 0.663 (inactive); in assay [20], 0.109.

In the case of `CN(C)CCCC[C@@H]1NC(=O)[C@H]2C[C@@H](C(=O)NCCCCCCN)[C@@H](c3ccc(O)cc3)N2C1=O`, the z-score was 0.168 in assay [1]; 0.526 in [2]; -0.0064 in assay [3]; -0.314 in [4]; 0.226 in assay [5]; -0.878 in [6]. The z-score in [7] is 0.862 (inactive); in [8], -0.128; in assay [9], 0.119; in [10], 0.286 (inactive); in assay [11], -0.24; in assay [12], -0.343 (inactive). Further, the z-score was 0.696 (inactive) in assay [13]; -0.338 (inactive) in assay [15]; 0.578 (inactive) in assay [16]; 0.332 (inactive) in assay [17]; 0.458 (inactive) in [18]; 0.683 in assay [19]. For the same molecule, the composite z-score in assay [14] was -1.31 (inactive); in assay [20] it was 0.121.

For `CCCCC(CC)C(O)C1C=CC2C(=O)N(Cc3ccccc3)C(=O)C2N1n1cnnc1` (stereo not given), the z-score was -0.682 in assay [1]; -0.498 in assay [2]; -0.391 in assay [3]; -0.165 in [4]; -0.208 in assay [5]; -0.522 in [6]. Besides, the z-score in assay [7] was -1.48 (inactive); in [8], 0.447; in assay [9], 0.533; in assay [10] it was -0.56 (inactive); in assay [11] it was -0.661; in assay [12] it was 0.374 (inactive). The z-score in assay [13] is -0.763 (inactive); in assay [15] it was -0.445 (inactive); in assay [16] it was -0.666 (inactive); in [17], -1.03 (inactive); in assay [18], -1.46 (inactive); in [19], -1.01. Moreover, the composite z-score in [14] was -0.495 (inactive); in assay [20], 0.0228.

Consider `COC(=O)[C@@]1(Cc2ccc(OC)cc2)[C@H]2c3cc(C(=O)N4CCCC4)n(CCN4CNCC4=O)c3C[C@H]2CN1C(=O)c1ccccc1`, for which the z-score in assay [1] is -0.215; in assay [2] it was 0.0334; in [3], -0.137; in [4], -0.105; in assay [5], -2.17; in [6], 0.696. Moreover, the z-score in assay [7] is -0.514 (inactive); in assay [8], -0.429; in [9], -0.162; in assay [10] it was -0.936 (inactive); in assay [11] it was -0.66; in [12], 0.818 (inactive). Further, the z-score in [13] is -0.359 (inactive); in assay [15] it was 1.68 (inactive); in assay [16], 1.22 (inactive); in [17] it was -0.146 (inactive); in assay [18], -0.199 (inactive); in assay [19], 0.0221. Further, the composite z-score in [14] is 0.0916 (inactive); in assay [20], 0.778.

For `CCCCCCc1nc(-c2ccc(OC)nc2)cc2c1[Si](C(C)C)(C(C)C)O[C@H]2c1ccccc1`, the z-score is -0.33 in assay [1]; -0.261 in assay [2]; -1.1 in assay [3]; -0.26 in assay [4]; -1.12 in assay [5]; -1.14 in assay [6]. Besides, the z-score in [7] was -1.3 (inactive); in assay [8], -0.198; in [9], -0.281; in [10], 0.98 (inactive); in assay [11] it was 0.153; in assay [12], 0.676 (inactive). Besides, the z-score in [13] is 0.0809 (inactive); in [15], 0.256 (inactive); in [16] it was 0.056 (inactive); in assay [17], 0.231 (inactive); in assay [18] it was -0.0838 (inactive); in [19], 0.732. The composite z-score is -0.0348 (inactive) in assay [14] and -0.241 in assay [20].

Regarding `COC(=O)[C@@]1(Cc2ccccc2)[C@H]2c3cc(C(=O)N4CCCC4)n(Cc4ccc(S(C)(=O)=O)cc4)c3C[C@H]2CN1C(=O)c1ccccc1`, the z-score in assay [1] was -0.235; in [2], 0.949; in [3], -0.838; in assay [4], -1.09; in [5], -1.68; in [6] it was 2.43. The z-score in [7] is -1.62 (inactive); in [8], 0.148; in [9], -0.659; in [10], 0.142 (inactive); in assay [11], -0.837; in [12], 0.912 (inactive). The z-score in assay [13] was -0.774 (inactive); in assay [15], 0.206 (inactive); in assay [16], -0.33 (inactive); in assay [17], -1.33 (inactive); in [18], -0.195 (inactive); in assay [19], -1.14. The results for the composite z-score in assay [14] and in assay [20] were -0.467 (inactive) and -0.105, respectively.

With `CC(C)[Si](C#Cc1ccc(Oc2ccccc2)cc1)(O[Si](C#Cc1ccc(Oc2ccccc2)cc1)(C(C)C)C(C)C)C(C)C`, the z-score in assay [1] was 0.271; in assay [2] it was 0.587; in assay [3] it was -0.377; in assay [4], -1.58; in assay [5], -0.743; in assay [6] it was -0.683. Moreover, the z-score in [7] is 0.733 (inactive); in [8], 0.0384; in [9] it was -0.00729; in [10], 0.162 (inactive); in assay [11] it was 0.0013; in assay [12] it was 1.95 (inactive). Besides, the z-score in [13] was 0.698 (inactive); in assay [15], -0.133 (inactive); in assay [16], 1.88 (inactive); in assay [17], 0.879 (inactive); in assay [18] it was 0.3 (inactive); in [19], 0.603. Further, the composite z-score is 0.936 (inactive) in assay [14] and -0.0009 in [20].
